According to PubChem BioAssay (EPA / NIEHS):
Inconclusive results are not listed. Calls of active or inactive are those of the source. Rule for the calls, unless noted: active = hit-call score of the fitted dose curve at least 0.9, where 1 is the maximum; inactive = score below 0.9.

Legend:
[1] = system: SRY-box transcription factor 17 (SOX17) Protein Expression, Deisenroth Lab, SOX17 (gene 64321); assay: CCTE_Deisenroth_DEVTOX-GLR_legacy_Sox17: (Legacy) CCTE's DevTox GLR-Endo Assay Evaluation of SRY-box transcription factor 17 (SOX17) Protein Expression, Deisenroth Lab (AID 2284341); conditions: actives raise or lower the signal
Method in brief: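 Using the RUES2-GLR line, compounds are tested as 10-point series during 48-h defined-media differentiation. Sox17 reporter fluorescence per cell determines positivity; endpoint is percentage positive, analysed bidirectionally versus DMSO baseline.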

[2] = system: SRY-box transcription factor 2 (SOX2) Protein Expression, Deisenroth Lab, SOX2 (gene 6657); assay: CCTE_Deisenroth_DEVTOX-GLR_legacy_Sox2: (Legacy) CCTE's DevTox GLR-Endo Assay Evaluation of SRY-box transcription factor 2 (SOX2) Protein Expression, Deisenroth Lab (AID 2284346)
Method in brief: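 Percent Sox2-positive cells was scored by high-content imaging of 5 fields per well. Positivity cutoff was 5x BMAD over the directed endoderm control, and the DMSO median was subtracted. Cells were RUES2-GLR, dosed twice at 24-h intervals over 48 h of differentiation (1 nM-200 uM).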

[3] = system: SRY-box transcription factor 2 (SOX2) Protein Expression, Deisenroth Lab, SOX2 (gene 6657); assay: CCTE_Deisenroth_DEVTOX-GLR_Endo_SOX2: CCTE's DevTox GLR-Endo Assay Evaluation of SRY-box transcription factor 2 (SOX2) Protein Expression, Deisenroth Lab (AID 2284412; active = hit-call score of the fitted dose curve at least 0.9, where 1 is the maximum)
Method in brief: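 Endpoint is percent SOX2-positive cells (SOX2+ count/total cells) minus 0.2% DMSO control, from high-content imaging of fixed, nuclear-stained RUES2-GLR cells. Dosing twice at 24 h intervals over 48 h differentiation, 1 nM–200 uM in 10 points.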

[4] = system: SRY-box transcription factor 17 (SOX17) Protein Expression, Deisenroth Lab, SOX17 (gene 64321); assay: CCTE_Deisenroth_DEVTOX-GLR_Endo_SOX17: CCTE's DevTox GLR-Endo Assay Evaluation of SRY-box transcription factor 17 (SOX17) Protein Expression, Deisenroth Lab (AID 2284413)
Method in brief: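 RUES2-GLR human pluripotent cells were seeded 24 h, then differentiated toward endoderm for 48 h with two chemical exposures 24 h apart (10-point series, 1 nM - 200 uM). Nuclei-stained fixed cells were imaged; endpoint is percent change in SOX17+ cells versus 0.2% DMSO.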

[5] = system: Brachyury (BRA) Protein Expression, TBXT (gene 6862); assay: CCTE_Deisenroth_DEVTOX-GLR_Endo_BRA: CCTE's DevTox GLR-Endo Assay Evaluation of Brachyury (BRA) Protein Expression, Deisenroth Lab (AID 2284417)
Method in brief: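 Percent BRA+ (mesoderm) RUES2-GLR cells after 48 h differentiation with two exposures, 1 nM - 200 uM; 0.2% DMSO control subtracted.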

[6] = CCTE_Deisenroth_DEVTOX-GLR_Endo_CellCount: Viability Assessment in CCTE's DevTox GLR-Endo Assay, Deisenroth Lab (AID 2284420)
Method in brief: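 Viability in differentiating RUES2-GLR cultures is scored by fluorescent nuclear counts after 48 h and two 24-hourly chemical treatments, as percent change from the 0.2% DMSO control.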

[7] = CCTE_Padilla_ZF_Score.Craniofacial: CCTE's 144 Hour Post-fertilization zebrafish Assay Score for Craniofacial Malformation, Padilla Lab (AID 2284405)
Method in brief: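 Craniofacial defects were scored at 6 dpf by two blinded observers using stereomicroscopy. Exposure of wild-type embryos began at 6–8 hpf in sealed wells of 10% Hanks' solution at 26C, with chemical removed by rinsing at 5 dpf.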

[8] = CCTE_Padilla_ZF_Score.Edema: CCTE's 144 Hour Post-fertilization zebrafish Assay Score for Edema Malformation, Padilla Lab (AID 2284406)
Method in brief: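 Edema scored at 6 dpf by two blinded observers under a stereo microscope, in single outbred wild-type larvae exposed from 6-8 hpf in sealed wells (Hanks', 26C, 14:10 h light) and chemical-free after a 5 dpf rinse.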

[9] = CCTE_Padilla_ZF_Score.Spine: CCTE's 144 Hour Post-fertilization zebrafish Assay Score for Spine Malformation, Padilla Lab (AID 2284407)
Method in brief: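 Spine malformation scored at 6 dpf by two independent blinded observers under stereomicroscope, after static sealed exposure from 6–8 hpf at 26C in Hanks' solution with rinse on 5 dpf. Positive-direction fit against DMSO control.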

[10] = CCTE_Padilla_ZF_Score.Swim_bladder: CCTE's 144 Hour Post-fertilization zebrafish Assay Score for Swim Bladder Malformation, Padilla Lab (AID 2284408)
Method in brief: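 Swim bladder inflation scored at 6 dpf by two blinded observers under a stereo microscope. Exposure ran from 6–8 hpf in sealed wells of 10% Hanks' at 26C, with rinsing at 5 dpf; DMSO served as baseline.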

[11] = CCTE_Padilla_ZF_Score.Position: CCTE's 144 Hour Post-fertilization zebrafish Assay Score for Position, Padilla Lab (AID 2284409)
Method in brief: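 Wild-type zebrafish embryos (with chorions) exposed singly from 6–8 hpf in sealed wells of Hanks' solution at 26C, rinsed at 5 dpf. At 6 dpf, blinded assessors scored abnormal water-column position by brightfield stereomicroscopy, relative to DMSO.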

[12] = CCTE_Padilla_ZF_Score.Living: CCTE's 144 Hour Post-fertilization zebrafish Assay Score for Viability, Padilla Lab (AID 2284410);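 note: larval death at 6 dpf judged by absent heartbeat or coagulation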
Method in brief: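 Mortality at 6 dpf, judged as absent heartbeat or coagulation by two blinded observers, after sealed static exposure beginning at 6–8 hpf at 26C. Larvae were rinsed free of chemical at 5 dpf, and activity was fitted relative to DMSO.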

[13] = CCTE_Padilla_ZF_Score.Tail: CCTE's 144 Hour Post-fertilization zebrafish Assay Score for Tail Malformation, Padilla Lab (AID 2284414)
Method in brief: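 Tail malformations were scored at 6 dpf by two blinded assessors under a stereo microscope. Chorionated embryos had been exposed from 6-8 hpf in sealed wells of 10% Hanks' at 26 C, then rinsed free of chemical at 5 dpf.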

[14] = CCTE_Padilla_ZF_Score.Blood_pooling: CCTE's 144 Hour Post-fertilization zebrafish Assay Score for Blood Pooling, Padilla Lab (AID 2284415)
Method in brief: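 Blood pooling was scored at 6 dpf under a stereo microscope by two blinded assessors, fitted upward against DMSO. Single embryos were dosed at 6–8 hpf in 10% Hanks', kept sealed at 26C (14:10 h cycle) and rinsed at 5 dpf.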

[15] = CCTE_Padilla_ZF_Score.Any: CCTE's 144 Hour Post-fertilization zebrafish Assay Score for Any Mortality or Malformation, Padilla Lab (AID 2284416)
Method in brief: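 Wild-type zebrafish embryos with chorions, one per well in 10% Hanks' from 6–8 hpf, dosed in sealed plates at 26 C, 14:10 h light:dark; rinsed at 5 dpf; blinded scoring at 6 dpf for death or malformation, versus DMSO.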

| Structure (SMILES) | AC50 [1] | AC50 [2] | outcome [3] | AC50 [4] | AC50 [5] | AC50 [6] | outcome [7] | outcome [8] | outcome [9] | outcome [10] | outcome [11] | outcome [12] | outcome [13] | outcome [14] | outcome [15] |
| --- | --- | --- | --- | --- | --- | --- | --- | --- | --- | --- | --- | --- | --- | --- | --- |
| CS(=O)(=O)OCCCCOS(C)(=O)=O | 47.3 µM (active) | 77 µM (active) | inactive | 44.5 µM (active) | 100 µM (active) | 14.4 µM (active) | – | – | – | – | – | – | – | – | – |
| FC(F)(F)COCC(F)(F)F | – | – | – | – | – | – | inactive | inactive | inactive | inactive | inactive | inactive | inactive | inactive | inactive |
